Data on 40 compounds can be found in PubChem BioAssay (NCI).

This is part of a sample that, as a whole, favours compounds with a hit. Of some 83,000 tested, about 20% had one in any assay.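 A percent growth of 40 corresponds to 60% growth inhibition; 0 means no net growth; -100 means all cells died. Active threshold: below 10.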 The source made the active and inactive calls.

In this assay the test system is SNB-19 CNS. In words: NCI-60 one-dose screen, 48 h (100 = growth as untreated, 0 = no growth, -100 = all killed). The following applies: 10 µM. The method, then:
Growth inhibition of the SNB-19 human tumor cell line is measured as a screen for anti-cancer activity. Cells are grown in 96 well plates and exposed to the test compound for 48 hours. Compounds are tested at a single concentration, which is 10^-5 M for most compounds. The reported endpoint is percent growth (GI% or GIPRCNT), where numbers from 0 - 100% represent growth inhibition, and numbers from -100% - 0 represent cell death. For example, a value of 40 represents 60% growth inhibition. A value of 0 means no net growth occurred over the course of the experiment. A value of -40 indicates 40% of cells at the beginning of the experiment died by the end of the experiment. A value of -100 means all cells are dead at the end of the experiment.
NCI-60 Human Tumor Cell Lines Screen was performed using the standard one-dose NCI protocol, which is described in more detail at https://dtp.cancer.gov/discovery_development/nci-60/default.htm.
Compounds with GIPRCNT values below 10 were considered active. Activity score was based on GIPRCNT using the following formula: […]
Score is 0 for GIPRCNT values of 100 or above, 50 for GIPRCNT values of 0, and 100 for GIPRCNT values of -100.
On to `CCC(C#N)(CC)c1ccccc1`, for which the growth is 99.5% (inactive).

In the case of `Cc1cccc(C(=O)N(C(C)C)C(C)C)c1`, the growth was 99.6% (inactive).

As for `Cc1c(O)cnc2nn(-c3ccccc3)c(=N)n12`, the growth was 98.5% (inactive).

As to `CNS(=O)(=O)c1ccc(Cl)c(Cl)c1`, the growth was 106% (inactive).

With `Oc1ccc2c(c1)OCC1(O)Cc3cc(O)c(O)cc3C21` (stereo not given), the growth was 117% (inactive).

Consider `CC(=O)OCCC(C)CCC=C(C)C` (stereo not given), for which the growth is 103% (inactive).

For `CC(C)CCOC(=O)c1ccccc1`, the growth is 105% (inactive).

As to `CC(=O)NCc1cc(C)c(C)cc1C`, the growth was 109% (inactive).

Turning to `C/C=C/CC(C)C(O)C1C(=O)NC(CC)C(=O)N(C)CC(=O)N(C)C(CC(C)C)C(=O)NC(C(C)C)C(=O)N(C)C(CC(C)C)C(=O)NC(C)C(=O)NC(C)C(=O)N(C)C(CC(C)C)C(=O)N(C)C(CC(C)C)C(=O)N(C)C(C(C)C)C(=O)N1C` (stereo not given), the growth was 41.7% (inactive).

In the case of `CC(C)(N)COS(=O)(=O)O`, the growth is 93% (inactive).

In the case of `O=[N+]([O-])c1cccc(C(F)(F)F)c1`, the growth is 103% (inactive).

For `O=C(Cc1ccccc1)Cc1ccccc1`, the growth is 101% (inactive).

For `C#Cc1cccc(NC(=O)c2ccc(Cl)cc2Cl)c1`, the growth was 97.3% (inactive).

Consider `COc1cccc(/C=N/NC(=S)NC2CC3CCC2C3)c1O` (stereo not given), for which the growth is 72.4% (inactive).

Turning to `S=C(Nc1ccccc1)N1CCCCC1`, the growth is 111% (inactive).

Consider `COc1ccccc1NC(=O)c1cc2cc(Br)ccc2cc1O`, for which the growth was 27.3% (inactive).

With `CC(C)(C)n1nc(C2CC2)c(Br)c1NC(=O)c1ccccc1F`, the growth was 107% (inactive).

For the compound `CCCC(=O)Nc1ccc2c(c1)CN1C(=O)c3ccccc3C1=N2`, the growth was 110% (inactive).

`CC1SC(N)=NC1=O` (stereo not given): the growth is 109% (inactive).

As to `CC(=O)OCC(=O)[C@@]1(O)CC[C@H]2[C@@H]3CC[C@@H]4C[C@H](O)CC[C@]4(C)[C@H]3C(=O)C[C@@]21C`, the growth was 111% (inactive).

Consider `N#CC1(Nc2ccc3c4c(cccc24)CC3)CCCCC1`, for which the growth was 107% (inactive).

On to `CSC[C@H](NC(=O)COc1cccc2cnccc12)C(=O)NC(Cc1ccccc1)C(O)C(=O)N1CSC[C@H]1C(=O)NC(C)(C)C` (stereo not given in full), for which the growth is 103% (inactive).

On to `CC1OC(Oc2c(-c3ccc(O)c(O)c3)oc3cc(O)cc(O)c3c2=O)C(O)C(O)C1O` (stereo not given), for which the growth was 105% (inactive).

For `COc1ccc(-c2cc3c(nn2)-c2ccccc2C3=O)cc1`, the growth was 78.9% (inactive).

`COc1cccc(O)c1O`: the growth was 65.1% (inactive).

On to `CCCCC(CC)COC(C)=O` (stereo not given), for which the growth was 106% (inactive).

In the case of `O=C(CN1CCNCC1)N1CCOCC1`, the growth is 102% (inactive).

As for `CC(O)COc1ccc(-c2ccccc2)cc1` (stereo not given), the growth is 98.4% (inactive).

Turning to `Nc1ccc(N=Nc2ccc(S(=O)(=O)O)cc2)c2ccccc12`, the growth is 106% (inactive).

In the case of `NC(=O)c1ccc(N=C(N)N=C(N)N)cc1`, the growth is 110% (inactive).

As for `O=c1cc(-c2ccccc2)nc2cc(-c3ccco3)[nH]n12`, the growth is 95.8% (inactive).

`CC1(C)Nc2cccc3c(N=Nc4ccc(N=Nc5ccccc5)c5ccccc45)ccc(c23)N1`: the growth was 124% (inactive).

Regarding `Oc1ccccc1O`, the growth is 80.2% (inactive).

For the compound `O=C(NCO)c1ccccc1`, the growth was 107% (inactive).

In the case of `COc1cc2c3cc1Oc1c(OC)c(OC)cc4c1C(Cc1ccc(O)c(c1)Oc1ccc(cc1)CC3N(C)CC2)N(C)CC4` (stereo not given), the growth is 27.2% (inactive).

Turning to `COc1cc(OC)c2ccc(=O)oc2c1`, the growth was 99% (inactive).

Consider `CCC(C)(C)C1CCC(O)CC1` (stereo not given), for which the growth is 100% (inactive).

Take `COc1cc2c(cc1OC)[C@H](C(=O)O)[C@@H](c1ccc(OC(C)C)c(OC)c1)N(C)C2=O`: the growth is 94.8% (inactive).

With `C=CCNc1ccccc1`, the growth was 91.5% (inactive).

On to `CCCCOC(OCCCC)c1ccccc1`, for which the growth was 95.4% (inactive).
